Data on 24 compounds can be found in PubChem BioAssay AID602449 (Sanford-Burnham Center for Chemical Genomics, 2012).

In all, about 360,000 compounds went through this assay and about 5,000 (1.4%) were called active. What follows is part of a selection rich in actives, with near analogues and random picks from the rest. Unmarked numbers belong to inactive results.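 Rule for the calls: active = inhibition of 50% or more, scaled per plate between neutral and stimulator controls; inactive = the rest.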

This test can be described thus: blockers of Ca2+-induced mitochondrial swelling – biochemical, isolated mouse mitochondria, absorbance, primary screen (AID 602449).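 Note: 0% = DMSO wells given calcium and 100% = 1 mM EGTA wells.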 To be noted: 30 min, at 10 µM, active compounds read high.
In general, inhibition refers to the relative decrease from the control value, in per cent. Regarding `CCCC(=O)N1CCC1(C)C(=O)Nc1ccc(-n2cncn2)cc1` (centres undefined), the inhibition is -1.3%. For `N/C(=N\OC(=O)Nc1ccc(Cl)c(Cl)c1)c1ncc(C(F)(F)F)cc1Cl` the value was 88.1% (active). As for `Cc1nnc(NC(=O)Cn2c(=O)sc3ccccc32)s1`, the figure is -2.7%.

For `O=C(N/N=C\c1cc(Br)c(Br)o1)C1COc2ccccc2O1` (centres undefined), the inhibition was 3.3%.

As to `CCC(=O)N1CCc2cc(S(=O)(=O)CCC(=O)N3CCN(c4ccccc4F)CC3)ccc21`, the inhibition is 0.5%.

For `COc1ccc(NC(=O)CN(C)C(=O)c2cc(C3CC3)nn2-c2ccccc2)cc1`, the inhibition was -0.5%. As for `OC(c1ccccc1)(c1ccccc1)C1CCN(CCCOc2ccccc2)CC1`, the figure is 4.5%; as for `CC1(C)C2CCC1(CS(=O)(=O)NCCc1c[nH]c3ccccc13)C(=O)C2` (centres undefined), 0.4%; as for `COc1ccc(S(=O)(=O)NCCCCOc2ccc(Cl)cc2)cc1`, 98.5% (active). With `CC(Oc1ccc(-c2ccccc2)c(F)c1)c1ccn(S(=O)(=O)c2cccc3ccccc23)n1` (centres undefined), the inhibition is 1%. As for `CCN(CC)CCCN1C(=O)C(=O)/C(=C(/O)c2c(C)nc3ccccn23)C1c1ccc(C)o1` (centres undefined), the figure is 1.3%; as for `CCn1c(=O)n(CC)c2cc(N3CCCC3)c(NC(=O)c3ccccc3Br)cc21`, 0.5%; as for `COCCCNC(=O)C1CCN(c2ccc(N3CCOCC3)nn2)CC1`, 0.3%. As for `Cc1csc(NC(=S)Nc2cccc(Cl)c2)n1`, the figure is 64.4% (active). `CCN1CCC(O)(/C=C/c2ccc(C)cc2)C(C(=O)/C=C/c2ccc(C)cc2)C1` (centres undefined): the inhibition was 58.4% (active). In the case of `O=C(NCc1ccc(F)cc1)C(c1ccccc1)N(C(=O)c1csnn1)C1CC1` (centres undefined), the inhibition is 4.8%. For `COc1ccc(OCCCC(=O)OC(C)C(=O)Nc2ccccc2[N+](=O)[O-])cc1` (centres undefined) the value was 0.5%; for `CCCCNC(=O)CSc1nc2ccc(NC(=O)CSc3nnc(COc4ccccc4C)n3C)cc2s1`, 4.8%. For `Cc1nn(Cc2ccccc2)c2c1C(c1ccccc1)C(C#N)=C(N)O2` (centres undefined) the value was 81.3% (active). For `CCOC(=O)c1cc(=O)c2ccc(OCc3ccccc3)cc2o1` the value was 0.1%.

As for `CCN(CC(=O)Nc1ccccc1OC)C(=O)CC1CC2CCC1C2` (centres undefined), the inhibition is 0.6%. For `Cc1oc2cc([N+](=O)[O-])c(O)c([N+](=O)[O-])c2c1C(=O)c1ccc(Br)cc1` the value was 74.4% (active); for `Cc1nc(N2CCC(C)CC2)c2c(C)c(C(=O)Nc3cc(F)ccc3C)sc2n1`, 13.5%; for `N#Cc1c(NC(=O)CCCN2C(=O)c3ccccc3C2=O)oc(-c2ccccc2)c1-c1ccccc1`, -0.2%.
